# What was measured:
# Experiment in all cases: yeast three-hybrid, YBZ-1, SC-Leu-His + 0.5 mM 3-AT, 4 days
# Settings in all cases: tags: N-Gal4 AD-HA kept; label: inside an RPR1-promoter hybrid RNA with tandem MS2 sites; ssRNA
# PUM1 PUF domain R5-KKL = PUM1 PUF domain R5-KKL (Homo sapiens, UniProt Q14671 828-1176, C1007K;R1008K;Q1011L)
# Procedure, shortened: (§1)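 Matching RNA elements and Pumilio-1 PUF domain libraries, randomized at the three base-contacting residues of every repeat, were co-expressed from a centromeric plasmid in strain YBZ-1 (LexA–MS2 coat fusion, HIS3 reporter). The repeat regions were PCR-amplified and Illumina-sequenced from cells grown four days on SC-Leu (input) or SC-Leu-His + 0.5 mM 3-AT (selection). The interaction score is the log change in variant frequency from input to selection. It is computed in log2, with a pseudocount of 1 for absent variants.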
# PUM1 PUF domain R5-EKC = PUM1 PUF domain R5-EKC (Homo sapiens, UniProt Q14671 828-1176, C1007E;R1008K;Q1011C)
# Procedure, shortened: as §1
# PUM1 PUF domain R5-KWG = PUM1 PUF domain R5-KWG (Homo sapiens, UniProt Q14671 828-1176, C1007K;R1008W;Q1011G)
# Procedure, shortened: as §1
# PUM1 PUF domain R5-RGD = PUM1 PUF domain R5-RGD (Homo sapiens, UniProt Q14671 828-1176, C1007R;R1008G;Q1011D)
# Procedure, shortened: as §1
# PUM1 PUF domain R5-DFW = PUM1 PUF domain R5-DFW (Homo sapiens, UniProt Q14671 828-1176, C1007D;R1008F;Q1011W)
# Procedure, shortened: as §1
# PUM1 PUF domain R5-NRF = PUM1 PUF domain R5-NRF (Homo sapiens, UniProt Q14671 828-1176, C1007N;Q1011F)
# Procedure, shortened: as §1
# PUM1 PUF domain R8-RWV = PUM1 PUF domain R8-RWV (Homo sapiens, UniProt Q14671 828-1176, N1122R;Y1123W;Q1126V)
# Procedure, shortened: as §1
# PUM1 PUF domain R8-KFP = PUM1 PUF domain R8-KFP (Homo sapiens, UniProt Q14671 828-1176, N1122K;Y1123F;Q1126P)
# Procedure, shortened: as §1
# PUM1 PUF domain R5-GQS = PUM1 PUF domain R5-GQS (Homo sapiens, UniProt Q14671 828-1176, C1007G;R1008Q;Q1011S)
# Procedure, shortened: as §1
# PUM1 PUF domain R3-DRL = PUM1 PUF domain R3-DRL (Homo sapiens, UniProt Q14671 828-1176, C935D;Q939L)
# Procedure, shortened: as §1
# PUM1 PUF domain R4-DFA = PUM1 PUF domain R4-DFA (Homo sapiens, UniProt Q14671 828-1176, N971D;H972F;Q975A)
# Procedure, shortened: as §1
# PUM1 PUF domain R6-SFR = target: T1, PUM1 PUF domain R6-SFR (Homo sapiens, UniProt Q14671 828-1176, N1043S;Y1044F;Q1047R)
# T1 sequence: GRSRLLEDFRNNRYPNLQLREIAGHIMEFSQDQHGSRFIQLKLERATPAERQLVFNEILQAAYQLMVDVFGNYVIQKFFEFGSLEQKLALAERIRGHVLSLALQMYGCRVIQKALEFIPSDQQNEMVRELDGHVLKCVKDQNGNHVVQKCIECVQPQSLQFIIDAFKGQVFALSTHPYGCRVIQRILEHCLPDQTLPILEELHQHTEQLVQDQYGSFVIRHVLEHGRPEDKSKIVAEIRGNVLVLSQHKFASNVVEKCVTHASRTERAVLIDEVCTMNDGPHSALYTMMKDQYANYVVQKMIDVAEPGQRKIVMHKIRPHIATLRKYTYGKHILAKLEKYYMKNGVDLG
# Procedure, shortened: as §1
# PUM1 PUF domain R1-YQR = PUM1 PUF domain R1-YQR (Homo sapiens, UniProt Q14671 828-1176, S863Y;R864Q;Q867R)
# Procedure, shortened: as §1
# PUM1 PUF domain R1-RVV = PUM1 PUF domain R1-RVV (Homo sapiens, UniProt Q14671 828-1176, S863R;R864V;Q867V)
# Procedure, shortened: as §1
# PUM1 PUF domain R5-KHT = PUM1 PUF domain R5-KHT (Homo sapiens, UniProt Q14671 828-1176, C1007K;R1008H;Q1011T)
# Procedure, shortened: as §1
# PUM1 PUF domain R3-RST = PUM1 PUF domain R3-RST (Homo sapiens, UniProt Q14671 828-1176, C935R;R936S;Q939T)
# Procedure, shortened: as §1
# PUM1 PUF domain R3-RDR = PUM1 PUF domain R3-RDR (Homo sapiens, UniProt Q14671 828-1176, C935R;R936D;Q939R)
# Procedure, shortened: as §1
# PUM1 PUF domain R7-GVK = PUM1 PUF domain R7-GVK (Homo sapiens, UniProt Q14671 828-1176, S1079G;N1080V;E1083K)
# Procedure, shortened: as §1
# PUM1 PUF domain R7-GTR = PUM1 PUF domain R7-GTR (Homo sapiens, UniProt Q14671 828-1176, S1079G;N1080T;E1083R)
# Procedure, shortened: as §1
# PUM1 PUF domain R3-SLE = PUM1 PUF domain R3-SLE (Homo sapiens, UniProt Q14671 828-1176, C935S;R936L;Q939E)
# Procedure, shortened: as §1
sequence,measurement,setting,value
GGCUAGAACUAGUGGAUCCCCCGGCGCCCGGCGGCUCGAGCCCGGGUAAGUGUCAAUAGUCUGCAUGCCGCCGGGCGCCAUGCCUGCAGGUCGACUCUAGAAAACAUG,binding signal,PUM1 PUF domain R5-KKL,2.13 log2 enrichment (interaction score)
same,binding signal,PUM1 PUF domain R5-EKC,2.59 log2 enrichment (interaction score)
same,binding signal,PUM1 PUF domain R5-KWG,4.46 log2 enrichment (interaction score)
same,binding signal,PUM1 PUF domain R5-RGD,3.87 log2 enrichment (interaction score)
same,binding signal,PUM1 PUF domain R5-DFW,2.86 log2 enrichment (interaction score)
GGCUAGAACUAGUGGAUCCCCCGGCGCCCGGCGGCUCGAGCCCGGGUAAGUGUUAAUAGUCUGCAUGCCGCCGGGCGCCAUGCCUGCAGGUCGACUCUAGAAAACAUG,binding signal,PUM1 PUF domain R5-KKL,2.25 log2 enrichment (interaction score)
same,binding signal,PUM1 PUF domain R5-EKC,2.3 log2 enrichment (interaction score)
same,binding signal,PUM1 PUF domain R5-NRF,5.64 log2 enrichment (interaction score)
GGCUAGAACUAGUGGAUCCCCCGGCGCCCGGCGGCUCGAGCCCGGGUAAGCGUAAAUAGUCUGCAUGCCGCCGGGCGCCAUGCCUGCAGGUCGACUCUAGAAAACAUG,binding signal,PUM1 PUF domain R8-RWV,5.22 log2 enrichment (interaction score)
same,binding signal,PUM1 PUF domain R8-KFP,3.9 log2 enrichment (interaction score)
GGCUAGAACUAGUGGAUCCCCCGGCGCCCGGCGGCUCGAGCCCGGGUAAGUGUAAAUAGUCUGCAUGCCGCCGGGCGCCAUGCCUGCAGGUCGACUCUAGAAAACAUG,binding signal,PUM1 PUF domain R8-RWV,5.01 log2 enrichment (interaction score)
same,binding signal,PUM1 PUF domain R5-GQS,3.39 log2 enrichment (interaction score)
same,binding signal,PUM1 PUF domain R3-DRL,3.71 log2 enrichment (interaction score)
same,binding signal,PUM1 PUF domain R4-DFA,2.78 log2 enrichment (interaction score)
same,binding signal,PUM1 PUF domain R6-SFR,6.56 log2 enrichment (interaction score)
same,binding signal,PUM1 PUF domain R8-KFP,4.88 log2 enrichment (interaction score)
GGCUAGAACUAGUGGAUCCCCCGGCGCCCGGCGGCUCGAGCCCGGGUAAGUGUAAAUUGUCUGCAUGCCGCCGGGCGCCAUGCCUGCAGGUCGACUCUAGAAAACAUG,binding signal,PUM1 PUF domain R1-YQR,6.49 log2 enrichment (interaction score)
same,binding signal,PUM1 PUF domain R1-RVV,2.58 log2 enrichment (interaction score)
GGCUAGAACUAGUGGAUCCCCCGGCGCCCGGCGGCUCGAGCCCGGGUAAGUGUGAAUAGUCUGCAUGCCGCCGGGCGCCAUGCCUGCAGGUCGACUCUAGAAAACAUG,binding signal,PUM1 PUF domain R5-GQS,2.15 log2 enrichment (interaction score)
same,binding signal,PUM1 PUF domain R5-KHT,2.38 log2 enrichment (interaction score)
GGCUAGAACUAGUGGAUCCCCCGGCGCCCGGCGGCUCGAGCCCGGGUAAGUGUAAUUAGUCUGCAUGCCGCCGGGCGCCAUGCCUGCAGGUCGACUCUAGAAAACAUG,binding signal,PUM1 PUF domain R3-RST,2.83 log2 enrichment (interaction score)
same,binding signal,PUM1 PUF domain R3-RDR,4.8 log2 enrichment (interaction score)
GGCUAGAACUAGUGGAUCCCCCGGCGCCCGGCGGCUCGAGCCCGGGUAAGUGUAAAUCGUCUGCAUGCCGCCGGGCGCCAUGCCUGCAGGUCGACUCUAGAAAACAUG,binding signal,PUM1 PUF domain R1-RVV,2.37 log2 enrichment (interaction score)
GGCUAGAACUAGUGGAUCCCCCGGCGCCCGGCGGCUCGAGCCCGGGUAAGUUUAAAUAGUCUGCAUGCCGCCGGGCGCCAUGCCUGCAGGUCGACUCUAGAAAACAUG,binding signal,PUM1 PUF domain R7-GVK,4.74 log2 enrichment (interaction score)
same,binding signal,PUM1 PUF domain R7-GTR,4.38 log2 enrichment (interaction score)
GGCUAGAACUAGUGGAUCCCCCGGCGCCCGGCGGCUCGAGCCCGGGUAAGUGUAAGUAGUCUGCAUGCCGCCGGGCGCCAUGCCUGCAGGUCGACUCUAGAAAACAUG,binding signal,PUM1 PUF domain R3-SLE,3.8 log2 enrichment (interaction score)
GGCUAGAACUAGUGGAUCCCCCGGCGCCCGGCGGCUCGAGCCCGGGUAAGUGUACAUAGUCUGCAUGCCGCCGGGCGCCAUGCCUGCAGGUCGACUCUAGAAAACAUG,binding signal,PUM1 PUF domain R4-DFA,6.02 log2 enrichment (interaction score)
GGCUAGAACUAGUGGAUCCCCCGGCGCCCGGCGGCUCGAGCCCGGGUAAGUGCAAAUAGUCUGCAUGCCGCCGGGCGCCAUGCCUGCAGGUCGACUCUAGAAAACAUG,binding signal,PUM1 PUF domain R6-SFR,7.11 log2 enrichment (interaction score)

# Source: article PMC8384837, “Expanding the binding specificity for RNA recognition by a PUF domain”
